# Laboratory results: article PMC11062922 (Nature Chemical Biology, 2023)
# Read-outs that look alike come from different tables or passages of the source.
# Key:
# SIK2 = conditions: read-out: apparent Kd, n = 1
# STK3 = conditions: read-out: apparent Kd, n = 1
substance,measurement,setting,value
Lestaurtinib,potency estimated from few doses,"SIK2; compound concentrations:100 nM and 1000 nM (sheet 'Lestaurtinib' of Supplementary Table 1),run:Lestaurtinib_02584_R3,Plate:MR017",53.4 nM
same,potency estimated from few doses,"SIK2; compound concentrations:100 nM and 1000 nM (sheet 'Lestaurtinib' of Supplementary Table 1),run:Lestaurtinib_02601_R2,Plate:MR018",94.3 nM
same,potency estimated from few doses,"SIK2; compound concentrations:100 nM and 1000 nM (sheet 'Lestaurtinib' of Supplementary Table 1),run:Lestaurtinib_02601_R3,Plate:MR018",40.2 nM
same,potency estimated from few doses,"SIK2; compound concentrations:100 nM and 1000 nM (sheet 'Lestaurtinib' of Supplementary Table 1),run:Lestaurtinib_02606_R1,Plate:MR019",51.2 nM
same,potency estimated from few doses,"SIK2; compound concentrations:100 nM and 1000 nM (sheet 'Lestaurtinib' of Supplementary Table 1),run:Lestaurtinib_02606_R2,Plate:MR019",45.6 nM
same,potency estimated from few doses,"SIK2; compound concentrations:100 nM and 1000 nM (sheet 'Lestaurtinib' of Supplementary Table 1),run:Lestaurtinib_02624_R1,Plate:MR020",51.5 nM
same,potency estimated from few doses,"SIK2; compound concentrations:100 nM and 1000 nM (sheet 'Lestaurtinib' of Supplementary Table 1),run:Lestaurtinib_02624_R2,Plate:MR020",49.5 nM
same,potency estimated from few doses,"SIK2; compound concentrations:100 nM and 1000 nM (sheet 'Lestaurtinib' of Supplementary Table 1),run:Lestaurtinib_02624_R3,Plate:MR020",46.5 nM
same,potency estimated from few doses,"SIK2; compound concentrations:100 nM and 1000 nM (sheet 'Lestaurtinib' of Supplementary Table 1),run:Lestaurtinib_02724_R1,Plate:MR021",73.9 nM
same,potency estimated from few doses,"SIK2; compound concentrations:100 nM and 1000 nM (sheet 'Lestaurtinib' of Supplementary Table 1),run:Lestaurtinib_02724_R2,Plate:MR021",44.8 nM
same,potency estimated from few doses,"SIK2; compound concentrations:100 nM and 1000 nM (sheet 'Lestaurtinib' of Supplementary Table 1),run:Lestaurtinib_02724_R3,Plate:MR021",50.5 nM
same,potency estimated from few doses,"SIK2; compound concentrations:100 nM and 1000 nM (sheet 'Lestaurtinib' of Supplementary Table 1),run:Lestaurtinib_02741_R1,Plate:MR023",57.2 nM
same,potency estimated from few doses,"SIK2; compound concentrations:100 nM and 1000 nM (sheet 'Lestaurtinib' of Supplementary Table 1),run:Lestaurtinib_02741_R2,Plate:MR023",71.3 nM
same,potency estimated from few doses,"SIK2; compound concentrations:100 nM and 1000 nM (sheet 'Lestaurtinib' of Supplementary Table 1),run:Lestaurtinib_02741_R3,Plate:MR023",54.5 nM
same,potency estimated from few doses,"SIK2; compound concentrations:100 nM and 1000 nM (sheet 'Lestaurtinib' of Supplementary Table 1),run:Lestaurtinib_02748_R1,Plate:MR024",48.8 nM
same,potency estimated from few doses,"SIK2; compound concentrations:100 nM and 1000 nM (sheet 'Lestaurtinib' of Supplementary Table 1),run:Lestaurtinib_02748_R2,Plate:MR024",56.4 nM
same,potency estimated from few doses,"SIK2; compound concentrations:100 nM and 1000 nM (sheet 'Lestaurtinib' of Supplementary Table 1),run:Lestaurtinib_02748_R3,Plate:MR024",51.6 nM
same,potency estimated from few doses,"SIK2; compound concentrations:100 nM and 1000 nM (sheet 'Lestaurtinib' of Supplementary Table 1),run:Lestaurtinib_02752_R2,Plate:MR025",56 nM
same,potency estimated from few doses,"SIK2; compound concentrations:100 nM and 1000 nM (sheet 'Lestaurtinib' of Supplementary Table 1),run:Lestaurtinib_02752_R3,Plate:MR025",56 nM
same,potency estimated from few doses,"SIK2; compound concentrations:100 nM and 1000 nM (sheet 'Lestaurtinib' of Supplementary Table 1),run:Lestaurtinib_02765_R1,Plate:MR026",49.7 nM
same,potency estimated from few doses,"SIK2; compound concentrations:100 nM and 1000 nM (sheet 'Lestaurtinib' of Supplementary Table 1),run:Lestaurtinib_02765_R2,Plate:MR026",91.3 nM
same,potency estimated from few doses,"SIK2; compound concentrations:100 nM and 1000 nM (sheet 'Lestaurtinib' of Supplementary Table 1),run:Lestaurtinib_02766_R1,Plate:MR027",43.3 nM
same,potency estimated from few doses,"SIK2; compound concentrations:100 nM and 1000 nM (sheet 'Lestaurtinib' of Supplementary Table 1),run:Lestaurtinib_02766_R2,Plate:MR027",26.9 nM
same,potency estimated from few doses,"SIK2; compound concentrations:100 nM and 1000 nM (sheet 'Lestaurtinib' of Supplementary Table 1),run:Lestaurtinib_02768_R2,Plate:MR028",45.1 nM
same,potency estimated from few doses,"SIK2; compound concentrations:100 nM and 1000 nM (sheet 'Lestaurtinib' of Supplementary Table 1),run:Lestaurtinib_02768_R3,Plate:MR028",47.4 nM
same,potency estimated from few doses,"SIK2; compound concentrations:100 nM and 1000 nM (sheet 'Lestaurtinib' of Supplementary Table 1),run:Lestaurtinib_02795_R1,Plate:MR022",59.7 nM
same,potency estimated from few doses,"SIK2; compound concentrations:100 nM and 1000 nM (sheet 'Lestaurtinib' of Supplementary Table 1),run:Lestaurtinib_02795_R2,Plate:MR022",62.3 nM
same,potency estimated from few doses,"SIK2; compound concentrations:100 nM and 1000 nM (sheet 'Lestaurtinib' of Supplementary Table 1),run:Lestaurtinib_02795_R3,Plate:MR022",165 nM
same,potency estimated from few doses,"SIK2; compound concentrations:100 nM and 1000 nM (sheet 'Lestaurtinib' of Supplementary Table 1),run:Lestaurtinib_02802_R1,Plate:MR029",49.8 nM
same,potency estimated from few doses,"SIK2; compound concentrations:100 nM and 1000 nM (sheet 'Lestaurtinib' of Supplementary Table 1),run:Lestaurtinib_02802_R2,Plate:MR029",52.5 nM
same,potency estimated from few doses,"SIK2; compound concentrations:100 nM and 1000 nM (sheet 'Lestaurtinib' of Supplementary Table 1),run:Lestaurtinib_02802_R3,Plate:MR029",25.3 nM
same,potency estimated from few doses,"SIK2; compound concentrations:100 nM and 1000 nM (sheet 'Lestaurtinib' of Supplementary Table 1),run:Lestaurtinib_02896_R2,Plate:MR030",44.8 nM
same,potency estimated from few doses,"SIK2; compound concentrations:100 nM and 1000 nM (sheet 'Lestaurtinib' of Supplementary Table 1),run:Lestaurtinib_03172_R1,Plate:MR031",46.2 nM
same,potency estimated from few doses,"SIK2; compound concentrations:100 nM and 1000 nM (sheet 'Lestaurtinib' of Supplementary Table 1),run:Lestaurtinib_03172_R2,Plate:MR031",51.4 nM
same,potency estimated from few doses,"SIK2; compound concentrations:100 nM and 1000 nM (sheet 'Lestaurtinib' of Supplementary Table 1),run:Lestaurtinib_03172_R3,Plate:MR031",49.5 nM
same,potency estimated from few doses,"SIK2; compound concentrations:100 nM and 1000 nM (sheet 'Lestaurtinib' of Supplementary Table 1),run:Lestaurtinib_03252_R2,Plate:MR032",34.3 nM
same,potency estimated from few doses,"SIK2; compound concentrations:100 nM and 1000 nM (sheet 'Lestaurtinib' of Supplementary Table 1),run:Lestaurtinib_03260_R1,Plate:MR033",77.2 nM
same,potency estimated from few doses,"SIK2; compound concentrations:100 nM and 1000 nM (sheet 'Lestaurtinib' of Supplementary Table 1),run:Lestaurtinib_03260_R3,Plate:MR033",54.9 nM
same,potency estimated from few doses,"STK3; compound concentrations:100 nM and 1000 nM (sheet 'Lestaurtinib' of Supplementary Table 1),run:Lestaurtinib_02339_R1,Plate:MR001",36.6 nM
same,potency estimated from few doses,"STK3; compound concentrations:100 nM and 1000 nM (sheet 'Lestaurtinib' of Supplementary Table 1),run:Lestaurtinib_02339_R2,Plate:MR001",36.6 nM
same,potency estimated from few doses,"STK3; compound concentrations:100 nM and 1000 nM (sheet 'Lestaurtinib' of Supplementary Table 1),run:Lestaurtinib_02364_R1,Plate:MR002",36.5 nM
same,potency estimated from few doses,"STK3; compound concentrations:100 nM and 1000 nM (sheet 'Lestaurtinib' of Supplementary Table 1),run:Lestaurtinib_02364_R3,Plate:MR002",51.5 nM
